Values joined by “and” are separate entries in the source; they are usually repeats but may differ in a detail not shown here. Identical values can stand only once. Records with an inconclusive call do not appear. A structure can be active in one record and inactive in another. Active and inactive are the calls of the source. How the source made its calls, unless noted: active means hit-call score of the fitted dose curve at least 0.9, where 1 is the maximum; inactive means score below 0.9.
Columns and labels:
[1] = read-out: Monocyte Chemoattractant Protein-1 (MCP1), CCL2 (gene 6347); assay: BSK_LPS_MCP1: BioMAP Diversity Plus: LPS Assay for Monocyte Chemoattractant Protein-1 (MCP1) Biomarker Activity (AID 2283081); details: primary human HUVEC with PBMC; actives raise or lower the signal
In short: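 HUVEC plus PBMC co-culture (human primary cells, LPS system) exposed to test chemical for 24 h; MCP-1 measured by ELISA. Bidirectional curve fitting against DMSO baseline; parallel SRB total-protein staining flags overt cytotoxicity.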

[2] = read-out: Macrophage colony-stimulating factor (MCSF), CSF1 (gene 1435); assay: BSK_LPS_MCSF: BioMAP Diversity Plus: LPS Assay for Macrophage colony-stimulating factor (MCSF) Biomarker Activity (AID 2283083); details: primary human HUVEC with PBMC; actives raise or lower the signal
In short: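 Human umbilical vein endothelial cells co-cultured with peripheral blood mononuclear cells were exposed to compound for 24 h. M-CSF levels were measured by ELISA, and bidirectional curve fitting used DMSO as the negative control and baseline.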

[3] = read-out: Tissue Factor, F3 (gene 2152); assay: BSK_LPS_TissueFactor: BioMAP Diversity Plus: LPS Assay for Tissue Factor Biomarker Activity (AID 2283084); details: primary human HUVEC with PBMC; actives raise or lower the signal
In short: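 Human umbilical vein endothelial cells co-cultured with peripheral blood mononuclear cells were dosed and stimulated with LPS. Cell-surface CD142 was quantified by ELISA at 24 h. Activity was fitted bidirectionally against DMSO baseline.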

[4] = read-out: Tumor necrosis factor (Homo sapiens) (UniProt P01375); assay: BSK_LPS_TNFa: BioMAP Diversity Plus: LPS Assay for Tumour Necrosis Factor alpha (TNFa) Biomarker Activity (AID 2283085); details: primary human HUVEC with PBMC; actives raise or lower the signal
In short: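 Read-out is ELISA of TNFa in primary human endothelial cell–PBMC co-cultures at 24 h after compound. Activity in either direction was fitted against DMSO.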

[5] = read-out: Vascular cell adhesion molecule 1 (VCAM1), VCAM1 (gene 7412); assay: BSK_LPS_VCAM1: BioMAP Diversity Plus: LPS Assay for Vascular cell adhesion molecule 1 (VCAM1) Biomarker Activity (AID 2283086); details: primary human HUVEC with PBMC; actives raise or lower the signal
In short: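 HUVEC + PBMC co-culture, LPS system; compound 24 h; VCAM-1 by ELISA; bidirectional fit vs DMSO control; parallel SRB (0.1%, TCA-fixed, 560 nm) for cytotoxicity.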

[6] = read-out: CD38, CD38 (gene 952); assay: BSK_SAg_CD38: BioMAP Diversity Plus: SAg Assay for CD38 Biomarker Activity (AID 2283087); details: primary human HUVEC with PBMC; actives raise or lower the signal
In short: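 Human HUVEC plus PBMC co-culture stimulated with superantigen; CD38 measured by ELISA 24 h after chemical dosing. Fluorescence read-out, bidirectional fit against DMSO; cytotoxicity tracked in parallel by SRB and Alamar Blue.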

[7] = read-out: CD40, CD40 (gene 958); assay: BSK_SAg_CD40: BioMAP Diversity Plus: SAg Assay for CD40 Biomarker Activity (AID 2283088); details: primary human HUVEC with PBMC; actives raise or lower the signal
In short: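 Human umbilical vein endothelial cells co-cultured with PBMC; CD40 levels measured by ELISA with fluorescence read-out 24 h after chemical dosing. Gain or loss of signal fitted bidirectionally against DMSO baseline.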

[8] = read-out: Monocyte Chemoattractant Protein-1 (MCP1), CCL2 (gene 6347); assay: BSK_SAg_MCP1: BioMAP Diversity Plus: SAg Assay for Monocyte Chemoattractant Protein-1 (MCP1) Biomarker Activity (AID 2283090); details: primary human HUVEC with PBMC; actives raise or lower the signal
In short: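 MCP-1 levels in the endothelial–PBMC SAg co-culture were quantified by ELISA at 24 h post-dosing; both increases and decreases versus DMSO scored. Cytotoxicity monitored by SRB total protein in parallel cultures.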

[9] = read-out: E-selectin (Homo sapiens) (UniProt P16581); assay: BSK_SAg_Eselectin: BioMAP Diversity Plus: SAg Assay for Eselectin Biomarker Activity (AID 2283091); details: primary human HUVEC with PBMC; actives raise or lower the signal
In short: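 HUVEC co-cultured with PBMC, compound dosed then read at 24 h; E-selectin measured by ELISA. Activity fitted bidirectionally against DMSO as negative control and baseline.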

[10] = read-out: Monokine induced gamma interferon (MIG), CXCL9 (gene 4283); assay: BSK_SAg_MIG: BioMAP Diversity Plus: SAg Assay for Monokine induced gamma interferon (MIG) Biomarker Activity (AID 2283092); details: primary human HUVEC with PBMC; actives raise or lower the signal
In short: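 Values reflect bidirectional fitting of ELISA-measured MIG against DMSO vehicle, taken 24 h after dosing of a co-culture of human umbilical vein endothelial cells and peripheral blood mononuclear cells.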

[11] = BSK_SAg_PBMCCytotoxicity: PBMC Cytotoxicity Assessment in the BioMAP Diversity Plus: SAg Assay (AID 2283093); details: primary human HUVEC with PBMC;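 further: PBMC superantigen activated with SEB plus TSST-1 one hour after compound addition; PBMC viability measured as Alamar Blue reduction fluorescence at 546/580 nm; fitted both ways against DMSO so a hit may be loss or gain of signal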
In short: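 HUVEC/PBMC co-culture; PBMC exposed to chemical 1 h before SEB and TSST-1 activation (20 ng/mL each), incubated 90 h, then Alamar Blue 6 h, fluorescence 546/580 nm. Bidirectional fit versus DMSO baseline.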

[12] = read-out: Interleukin-8 (IL8), CXCL8 (gene 3576); assay: BSK_SAg_IL8: BioMAP Diversity Plus: SAg Assay for Interleukin-8 (IL8) Biomarker Activity (AID 2283094); details: primary human HUVEC with PBMC; actives raise or lower the signal
In short: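 ELISA read-out of IL-8 in a primary human vascular co-culture (umbilical vein endothelium plus PBMC), taken 24 h after compound addition. Values derive from bidirectional fits against DMSO negative controls.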

[13] = BSK_SAg_Proliferation: Cell Proliferation Assessment in the BioMAP Diversity Plus: SAg Assay (AID 2283095); details: primary human HUVEC with PBMC;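 further: relative cell number as total protein by SRB absorbance in sub-confluent culture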
In short: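 Cells (endothelium plus PBMC, human primary) were dosed with chemical, cultured 96 h, fixed in 10% TCA and stained with 0.1% SRB. Absorbance at 560 nm gave relative protein, fitted bidirectionally relative to DMSO.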

[14] = BSK_SAg_SRB: Viability Assessment in the BioMAP Diversity Plus: SAg Assay (AID 2283096); details: primary human HUVEC with PBMC;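 further: cells read one day after compound addition; hits may be either gain or loss of signal compared with DMSO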
In short: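 Human umbilical vein endothelial cells co-cultured with PBMC, read 24 h after compound dosing. Total protein measured by sulforhodamine B staining (0.1% SRB after 10% TCA fixation, absorbance 560 nm); bidirectional fit versus DMSO baseline.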

[15] = target: bovine Estrogen Receptor (ER), ESR1 (gene 407238) (UniProt P49884); assay: NVS_NR_bER: NovaScreen (NVS) Nuclear Receptor Binding Assay for bovine Estrogen Receptor (ER) (AID 2283345; active means hit-call score of the fitted dose curve at least 0.9, where 1 is the maximum;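 further: actives lower the bound radioligand count which means they displace the ER ligand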)
In short: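 Bovine uterine membranes; tritiated or iodinated radioligand; competitive displacement; 18 h; scintillation read; DMSO negative control; 25 uM duplicates, then concentration series for actives.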

[16] = TOX21_p53_BLA_p2_viability: Viability Assessment in the Tox21 HCT-116 p53 Agonism Beta-lactamase Assay, Phase 2 (AID 2283591; active means hit-call score of the fitted dose curve at least 0.9, where 1 is the maximum;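 further: compound exposure lasted 16 h at 37 °C; actives lower the ATP signal meaning cytotoxicity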)
In short: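 HCT116 p53-bla cells, 4000/well, dosed after 5 h plating (217-fold dilution of DMSO stocks) and incubated 16 h at 37C. Viability taken as cellular ATP by CellTiter-Glo luminescence after 30 min RT; signal loss marks cytotoxicity.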

[17] = TOX21_p53_BLA_p3_viability: Viability Assessment in the Tox21 HCT-116 p53 Agonism Beta-lactamase Assay, Phase 3 (AID 2283593; active means hit-call score of the fitted dose curve at least 0.9, where 1 is the maximum;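 further: cells exposed to compound for 16 h before reading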)
In short: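 HCT116 cells, 4000/well, dosed 5 h after plating by pin transfer (217-fold dilution from DMSO stock) and incubated 16 h at 37C, 5% CO2. Viability read as ATP luminescence with CellTiter-Glo after 30 min at room temperature.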

[18] = TOX21_p53_BLA_p4_viability: Viability Assessment in the Tox21 HCT-116 p53 Agonism Beta-lactamase Assay, Phase 4 (AID 2283597; active means hit-call score of the fitted dose curve at least 0.9, where 1 is the maximum;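 further: hits lower the luminescence signal meaning cytotoxicity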)
In short: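 HCT116 p53-bla cells (4000/well) rested 5 h at 37C, then received compounds in DMSO (217-fold dilution) for 16 h at 37C, 5% CO2. CellTiter-Glo was added after the CCF4-AM read, and luminescence was read after 30 min at room temperature.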

[19] = TOX21_p53_BLA_p5_viability: Viability Assessment in the Tox21 HCT-116 p53 Agonism Beta-lactamase Assay, Phase 5 (AID 2283600; active means hit-call score of the fitted dose curve at least 0.9, where 1 is the maximum)
In short: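 Cells were plated at 4000/well, rested 5 h at 37C, then given compounds in DMSO (217-fold dilution) for 16 h at 37C, 5% CO2. Following the CCF4-AM beta-lactamase read, CellTiter-Glo was added and luminescence was read after 30 min at room temperature.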

Measured: AC50

E-selectin (Homo sapiens), sequence (P16581 whole entry, looked up): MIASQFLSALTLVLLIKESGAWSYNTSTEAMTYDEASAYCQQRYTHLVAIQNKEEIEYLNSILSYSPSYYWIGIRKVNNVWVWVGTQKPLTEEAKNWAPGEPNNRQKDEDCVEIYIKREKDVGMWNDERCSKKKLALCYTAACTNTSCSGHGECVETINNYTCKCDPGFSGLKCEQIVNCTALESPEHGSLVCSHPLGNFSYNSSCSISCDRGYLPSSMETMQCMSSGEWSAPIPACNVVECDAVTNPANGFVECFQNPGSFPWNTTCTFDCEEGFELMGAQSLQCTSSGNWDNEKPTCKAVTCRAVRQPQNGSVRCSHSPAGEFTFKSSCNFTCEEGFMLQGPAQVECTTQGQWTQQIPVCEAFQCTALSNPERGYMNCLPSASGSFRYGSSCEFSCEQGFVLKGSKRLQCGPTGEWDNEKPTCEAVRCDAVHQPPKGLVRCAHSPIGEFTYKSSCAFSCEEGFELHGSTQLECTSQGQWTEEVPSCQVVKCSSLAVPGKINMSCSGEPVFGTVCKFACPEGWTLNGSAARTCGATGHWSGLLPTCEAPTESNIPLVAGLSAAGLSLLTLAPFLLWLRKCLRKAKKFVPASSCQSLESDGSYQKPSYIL
Tumor necrosis factor (Homo sapiens), sequence (P01375 whole entry, looked up): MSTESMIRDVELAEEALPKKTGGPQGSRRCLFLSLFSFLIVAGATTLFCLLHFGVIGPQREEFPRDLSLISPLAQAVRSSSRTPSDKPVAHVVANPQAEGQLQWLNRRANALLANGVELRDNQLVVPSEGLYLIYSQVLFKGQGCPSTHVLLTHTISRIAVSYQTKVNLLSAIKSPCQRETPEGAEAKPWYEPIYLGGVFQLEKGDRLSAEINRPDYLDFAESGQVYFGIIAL
bovine Estrogen Receptor (ER), ESR1 (gene 407238), sequence (P49884 whole entry, looked up): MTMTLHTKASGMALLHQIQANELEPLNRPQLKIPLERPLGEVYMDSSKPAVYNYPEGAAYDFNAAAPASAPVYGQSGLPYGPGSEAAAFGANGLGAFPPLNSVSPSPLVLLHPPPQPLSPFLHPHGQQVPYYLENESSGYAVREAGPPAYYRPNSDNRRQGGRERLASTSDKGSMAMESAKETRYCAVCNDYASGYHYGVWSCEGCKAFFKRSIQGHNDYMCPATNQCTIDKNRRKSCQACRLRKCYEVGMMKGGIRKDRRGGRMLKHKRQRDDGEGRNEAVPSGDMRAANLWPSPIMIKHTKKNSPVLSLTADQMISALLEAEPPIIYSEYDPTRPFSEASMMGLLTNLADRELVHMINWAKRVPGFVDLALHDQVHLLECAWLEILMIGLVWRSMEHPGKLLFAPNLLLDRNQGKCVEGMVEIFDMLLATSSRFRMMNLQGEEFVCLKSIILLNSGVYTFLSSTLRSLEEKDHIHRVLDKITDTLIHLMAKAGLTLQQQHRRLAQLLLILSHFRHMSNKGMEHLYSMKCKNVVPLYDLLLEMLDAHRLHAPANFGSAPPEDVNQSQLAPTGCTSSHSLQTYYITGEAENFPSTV

[Cd+2].[Cl-].[Cl-]
active: [2] 19.5 µM and 31.2 µM | [4] 33 µM | [5] 30 µM and 35.9 µM | [6] 35.3 µM and 15.6 µM | [7] 30.2 µM and 34.7 µM | [8] 33 µM and 34.4 µM | [9] 32.2 µM and 30.2 µM | [11] 20 µM and 30.4 µM | [12] 34.9 µM and 31.4 µM | [13] 14 µM and 13.4 µM | [16] 67.9 µM and 68.1 µM | [17] 69.2 µM | [18] 68.6 µM | [19] 76.2 µM
inactive: [1] | [3] | [4] | [10] | [14] | [15] | [17] | [18]

Source: PubChem BioAssay (EPA / NIEHS)
